In all, about 110,000 compounds were measured (“z-score”: median about -0.1, highest 2% from about 2 on). This excerpt belongs to a sample that is enriched for the highest values. Active and inactive are the calls of the source.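 Rule for the calls: active = z-score in the third read window above 3 or below -3; inactive = the rest.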

The test deals with Metabotropic glutamate receptor 8 (Rattus norvegicus) (UniProt P70579). Nature of the test: rat mGluR8 modulators via GIRK flux, primary screen, cell-based, thallium flux, HTS (AID 488969). Conditions: HEK293 rat mGluR8, GIRK (G protein-gated inwardly rectifying potassium channel) thallium flux, FluoZin2; at 10 µM; stronger effect = higher value; submaximal glutamate (EC20) added with thallium.
Metabotropic glutamate receptor 8 (Rattus norvegicus), sequence (P70579 whole entry, looked up): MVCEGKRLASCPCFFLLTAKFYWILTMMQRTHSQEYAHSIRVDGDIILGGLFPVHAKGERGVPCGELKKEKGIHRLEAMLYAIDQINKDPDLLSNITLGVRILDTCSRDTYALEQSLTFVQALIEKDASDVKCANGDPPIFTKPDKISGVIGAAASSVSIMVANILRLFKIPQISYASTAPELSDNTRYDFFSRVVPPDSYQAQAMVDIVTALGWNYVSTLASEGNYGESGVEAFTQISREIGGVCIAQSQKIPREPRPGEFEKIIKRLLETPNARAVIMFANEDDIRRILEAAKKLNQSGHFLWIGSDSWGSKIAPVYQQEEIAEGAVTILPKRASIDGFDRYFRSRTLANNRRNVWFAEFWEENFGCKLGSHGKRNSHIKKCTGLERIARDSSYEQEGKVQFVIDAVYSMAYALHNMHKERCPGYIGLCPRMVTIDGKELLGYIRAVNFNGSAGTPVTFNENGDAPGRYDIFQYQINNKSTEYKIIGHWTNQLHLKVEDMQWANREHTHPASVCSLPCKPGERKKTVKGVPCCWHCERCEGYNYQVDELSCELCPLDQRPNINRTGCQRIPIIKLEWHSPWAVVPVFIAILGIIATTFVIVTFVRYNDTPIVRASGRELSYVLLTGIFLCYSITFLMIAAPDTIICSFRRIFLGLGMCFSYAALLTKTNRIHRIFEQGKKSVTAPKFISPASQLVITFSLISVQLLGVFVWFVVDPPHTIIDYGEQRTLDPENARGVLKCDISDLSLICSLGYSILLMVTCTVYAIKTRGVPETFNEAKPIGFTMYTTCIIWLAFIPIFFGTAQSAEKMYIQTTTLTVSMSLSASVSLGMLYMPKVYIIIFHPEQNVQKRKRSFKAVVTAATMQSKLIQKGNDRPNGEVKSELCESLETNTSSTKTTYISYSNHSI
In turn, `COc1ccc(CCNC(=O)CSc2nnc(CNC(=O)c3ccco3)o2)cc1OC` yielded a z-score of 0.382.
In turn, `O=C(NC1CCCCC1)C(c1ccc(O)cc1)N(CC1CCCO1)C(=O)C1COc2ccccc2O1` (stereo not drawn) came in with a z-score of 0.338.
Consider `COc1ccc(-c2cc(C(F)(F)F)c(C#N)c(SCC(=O)Nc3nc(C)co3)n2)cc1`, for which the z-score is -0.185.
The value for `Cc1nccn1CC(O)COc1ccccc1` (stereo not drawn) was -0.0583; that for `COC(=O)c1nnn(CC(=O)Nc2cc(Cl)ccc2C)c1C(=O)OC` was -0.484; that for `O=C(Nc1ccccc1)C1=C(O)CC(c2ccc(Cl)cc2)N2CCN=C12` (stereo not drawn) was -0.724.
Take `COC(=O)C(NC(=O)c1ccccc1Cl)(Nc1ncc(S(=O)(=O)c2ccc([N+](=O)[O-])cc2)s1)C(F)(F)F` (stereo not drawn): the z-score was -0.242.
With `Cc1ccc(C)c(N2CCN(S(=O)(=O)c3c(C)noc3/C=C/N(C)C)CC2)c1`, the z-score is -0.559.
With `O=C(Nc1ccccc1)c1ccc(N2CCN(c3ccccc3)CC2)c(S(=O)(=O)N2CCOCC2)c1`, the z-score was -0.142.
The value for `CCCn1c(=N)n(CC(=O)OCC)c2ccccc21` was -0.118; that for `O=C(O)CCc1ccc(-c2ccc(F)cc2)n1NC(=O)c1ccco1` was 0.168; that for `COc1ccc(S(=O)(=O)N(C)CC(=O)Nc2ccc3c(c2)OCO3)cc1` was 0.0177.
Compound `COCC(=O)Nc1sc2c(c1C(=O)OC)CCC(C)C2` (stereo not drawn) yielded a z-score of -0.444.
`CCNc1nnc(-c2ccc(C)cc2)o1`: the z-score is 2.74.
Compound `CCOc1ccc2nc(N3C(=O)/C(=C/c4ccc(Cl)cc4)NC3=S)sc2c1` came in with a z-score of 1.05.
In turn, `O=S(=O)(NCc1cccnc1)c1cccc2cccnc12` yielded a z-score of -0.0796.
Take `Cc1ccc(-c2nc3cnccn3c2Nc2ccccc2)o1`: the z-score turned out to be -0.467.
In turn, `N#Cc1c2n(c3c(=S)nc[nH]c13)CCCCC2` registered a z-score of 2.2.
Regarding `CN1CCN(C(=O)c2sc(=S)n(-c3ccccc3)c2N)CC1`, the z-score is 11.1 (active).
As to `COc1cc(C)c(S(=O)(=O)N2CCOCC2)cc1C(C)C`, the z-score was 0.397.
Take `CCCCn1nnc(NC(=S)NC(=O)c2cccs2)n1`: the z-score is 0.0688.
As for `COc1ccc(/C(O)=C/C(=O)C(=O)NNC(=O)C(O)(c2ccccc2)c2ccccc2)cc1`, the z-score was -0.343.
In the case of `C=CCn1c(SCc2c(F)c(F)c(F)c(F)c2F)nc(O)cc1=O`, the z-score is -0.151.
`O=C(O)c1c(F)c(F)cc2ccccc12` showed a z-score of 0.365.
Turning to `CCN(CC)CCCNC(=O)C1c2ccccc2Oc2ccccc21`, the z-score is 0.199.
`Cc1ccccc1/C=c1\s/c(=C\C(=O)C(C)(C)C)[nH]c1=O`: the z-score is 5.84 (active).
`COC(=O)c1ccc(C2C(Oc3ccc(OC)cc3)C(=O)N2CCc2ccc(OC)c(OC)c2)cc1` (stereo not drawn) displayed a z-score of -0.234.
In turn, `Cc1cccc(N=Cc2cc3c(cc2[N+](=O)[O-])OCO3)c1` displayed a z-score of -0.0653.
In the case of `Cc1cccc(C(=O)N2CCN(Cc3ccc4c(c3)OCO4)CC2)c1`, the z-score was -0.0762.
Then `CCOCCCn1c(=N)c(C(N)=S)cc2c(=O)n3cccc(C)c3nc21`, with 2; and `CCC(CC)NC(=O)COC(=O)c1ccc(OCc2ccc(C(C)=O)cc2OC)c(OC)c1`, with -0.23; and `CCN(CC)C(=S)SCC(=O)Nc1nc(-c2ccccc2)c(-c2ccccc2)o1`, with -0.0668.
`Cc1noc(C)c1S(=O)(=O)N1CCC(C(=O)N(C)Cc2ccccc2)CC1` yielded a z-score of -0.182.
Then `Cc1nn2c(NCCCN(C)C)c3c(nc2c1-c1ccccc1)CCC3`, with 3.36 (active).
`COC(=O)c1ccc2nc(Nc3nc4c(F)cc(F)cc4s3)sc2c1` came in with a z-score of 1.56.
In turn, `FC(F)(F)c1ccc(CSc2nccn2-c2ccccc2)cc1` had a z-score of 0.167.
Consider `COc1ccc(OCCN2CCN(C3CC(=O)N(CCC(C)C)C3=O)CC2)cc1` (stereo not drawn), for which the z-score is -0.363.
The compound `C#CCn1cc(/C=N/NC(=O)c2cc3ccccc3o2)c2ccccc21` displayed a z-score of -0.24.
With `Cc1ccc(C)c(NC(=O)CS(=O)(=O)c2cn(C)c3ccccc23)c1`, the z-score was 0.61.
For `S=c1nc(C2CC2)[nH]c2ccccc12`, the z-score was 9.36 (active).
Compound `Cc1ccsc1C1Nc2ccccc2C(=O)N1O` (stereo not drawn) gave a z-score of -0.218.
On to `Cn1cc(CN2CCc3ccccc3C2)c2ccccc21`, for which the z-score was 0.58.
As for `CC(C)OC(=O)/C(=C/c1cccnc1)NC(=O)c1ccccc1`, the z-score is 3.22 (active).
The value for `Cc1csc(NC(=O)CSc2nnc(CCNC(=O)c3cccs3)n2C)n1` was -0.0983.
As to `CN1CCN(C2=CC(=O)OC23CCCCC3)CC1`, the z-score amounted to 0.371.
Regarding `Cc1ccccc1NC(=O)Nc1ccccc1Br`, the z-score was -0.375.
The value for `Cc1ccc(C(=O)NNC(=O)c2cccnc2SCc2cccc([N+](=O)[O-])c2)cc1` was -0.0883.
In turn, `CCOC(=O)c1[nH]cnc1C(=O)Nc1ccncc1` gave a z-score of 0.161.
As to `Cn1c(=O)oc2cc(S(=O)(=O)NCc3ccccc3)ccc21`, the z-score was 0.611.
The value for `COc1cccc(N(CC(=O)Nc2cccc(C(C)=O)c2)S(C)(=O)=O)c1` was 4.2 (active).
In the case of `O=C(NCc1ccc(F)cc1)C1CCN(C(=O)NCc2ccccc2)CC1`, the z-score came to 0.336.
For `C=CCn1c(-c2csc3c2CCC(C)C3)n[nH]c1=S` (stereo not drawn), the z-score was 0.494.
As for `FC(F)(F)c1cnc2c(c1)Nc1ccccc1S2`, the z-score was 0.635.
The value for `CC1CN(c2c3c(nc4ncnn24)CCCC3)CC(C)O1` (stereo not drawn) was -0.374; that for `O=C(N/N=C\c1ccc(Cl)s1)c1cccs1` was 8.64 (active).
In turn, `COc1ccc(C2C(C(N)=O)=C(C)Nc3nc(-c4ccccc4)nn32)cc1OC` (stereo not drawn) yielded a z-score of 0.875.
Compound `Cc1ccc(C(CCN)c2ccco2)cc1` (stereo not drawn) gave a z-score of 0.345.
`O=C1CN(c2ccccc2Cl)C(=O)CN1c1ccccc1Cl`: the z-score is 0.348.
Consider `Nc1c(S(=O)(=O)c2cccs2)c2nc3ccccc3nc2n1Cc1ccc2c(c1)OCO2`, for which the z-score worked out at -0.174.
The value for `CN1C(=O)c2cccc(N(C)C)c2C1=O` was -0.183; that for `COc1ccc(C(=O)CSc2nnc(-c3ccc(C)cc3)o2)cc1` was 2.18.
The value for `COc1ccc(-n2c(N)c(C(=O)NCc3cccnc3)sc2=S)cc1` was 0.463.
Regarding `Cc1cccc(N=C2NC(=O)/C(=C/C=C/c3ccco3)S2)c1C`, the z-score was 3 (active).
On to `O=C1C=C(NCc2ccccc2)CCC1`, for which the z-score was -0.0868.
The compound `CCSc1cc(N2CCCC2)nc(-c2ccccc2Cl)n1` yielded a z-score of -0.31.
With `COc1cccc(C(=O)NCc2cn3ccsc3n2)c1`, the z-score is 15.2 (active).
Then `Cc1ccccc1Cn1c(CN2CCc3ccccc3C2)nc2c1c(=O)n(C)c(=O)n2C`, with -0.399; and `CC(C)NC(=O)C1CCN(C(=O)C(C(=O)c2ccccc2)n2cc(Cl)ccc2=O)CC1` (stereo not drawn), with 0.609; and `CCOc1ccc2cc(C(=O)c3ccccc3)c(=O)oc2c1`, with -0.201.
`O=C(CN1CCCC1)Nc1c2c(nc3ccccc13)N(Cc1ccccc1)CC2` came in with a z-score of 1.74.
Turning to `S=c1nc2ccccc2c2nc(-c3ccccc3)[nH]n12`, the z-score is 2.81.
For the compound `CCOC(=O)c1c(C)n(C)c2ccc(O)c(CN3CCC(C)CC3)c12`, the z-score was 3.63 (active).
Then `CCn1c2ccccc2c2cc(N)ccc21`, with -0.216.
Then `O=C(CCc1ccc(S(=O)(=O)N2CCOCC2)cc1)N1CCCC1`, with 2.62; and `COC(=O)CSc1cnc2ccccc2n1`, with 0.141; and `Cc1cc(NC(=O)CSc2nc3ccccc3n2CC(=O)N2CCCCC2)no1`, with 0.0584.
Compound `Cc1sc2nc(SCC(=O)NCc3ccco3)n(Cc3ccccc3)c(=O)c2c1C` gave a z-score of -0.304.
`CCN(c1nc(C)cc(OC)n1)S(=O)(=O)c1ccccc1` returned a z-score of -0.243.
The compound `Cc1ccc(S(=O)(=O)N2CCC(C(=O)NC3CCCCCC3)CC2)cc1` registered a z-score of -0.0732.
In turn, `CCc1ccccc1N(CC(=O)O)S(C)(=O)=O` displayed a z-score of 0.424.
Consider `S=c1[nH]nc(-c2ccco2)n1/N=C/c1cccs1`, for which the z-score amounted to -0.0217.
In turn, `O=C1CSC(=S)N1CC1CCCO1` (stereo not drawn) gave a z-score of -0.08.
As for `CC(C)Cc1cc(C(=O)Nc2sc3c(c2C#N)CCC3)no1`, the z-score came out at 1.32.
Compound `N#CCSCC(=O)Nc1ccc(Cl)cc1` gave a z-score of 0.285.
Then `Cc1ccc(/C=N/n2c(-c3ccco3)n[nH]c2=S)s1`, with 0.259; and `CCOC(=O)C1=C(C)NC(=O)NC1c1ccc(C)o1` (stereo not drawn), with 0.0551; and `Cc1ccc(Cn2ncc3c(NCCCN4CCOCC4)ncnc32)cc1`, with -0.227.
Turning to `NC(=O)C1(NC(=O)[C@@H]2CC3(CC(c4cccc(NC(=O)[C@@H]5CCC(=O)N5)c4)=NO3)CN2C(=O)Cc2ccc(C(F)(F)F)cc2)CC1` (stereo partly drawn), the z-score was -0.279.
In the case of `CCc1ccc(/C=c2\s/c(=C\C(=O)C(C)(C)C)[nH]c2=O)cc1`, the z-score was 7.24 (active).
`O=C(Cn1cc2c(n1)CCCCC2)Nc1c(F)c(F)cc(F)c1F`: the z-score is 0.762.
As to `CCOC(=O)c1cnc2c(C)c(C)ccc2c1Nc1ccc(S(=O)(=O)Nc2ncccn2)cc1`, the z-score was -0.177.
In turn, `COc1ccc(/C=N/c2oc(-c3ccccc3)cc2C#N)cc1OC` yielded a z-score of 0.0441.
In turn, `Cc1ccccc1C1C(C#N)=C2NC(=O)c3c(sc4c3CCCCC4)N2C2=C1C(=O)CC(C)(C)C2` (stereo not drawn) had a z-score of 1.56.
Then `CC(C)Oc1ccc(C2CC(=O)N(c3ccc(N(C)C)cc3)C2=O)cc1` (stereo not drawn), with -0.0638; and `O=C(NC1(C(F)(F)F)NC(=O)N(Cc2cccnc2)C1=O)c1ccc(F)cc1` (stereo not drawn), with 0.269.
Consider `CCCCCn1cnc2sc(CC)cc2c1=O`, for which the z-score is -0.4.
For the compound `Cc1ccc(F)cc1NC(=O)Cc1nn(C)c(=O)c2ccccc12`, the z-score was determined as -0.0938.
Take `Cn1c(=O)c2c(ncn2CC(=O)OCC(=O)Nc2ccccc2Cl)n(C)c1=O`: the z-score was -0.159.
Compound `Cc1ccc(-c2cc(N)n(Cc3ccc(Cl)cc3)n2)cc1` had a z-score of -0.532.
`CCOC(=O)COc1c(OC)cc(Cl)cc1C1Nc2ccccc2C(=O)N1c1ccccc1` (stereo not drawn) displayed a z-score of 0.355.
As to `O=C(CCC1CCCC1)N1CCN(C(=O)c2ccco2)CC1`, the z-score was found to be 2.43.
In turn, `CC12CCC(C(=O)N(Cc3ccccc3)Cc3ccccc3)(OC1=O)C2(C)C` (stereo not drawn) yielded a z-score of -0.0292.
Turning to `CCCC(=O)Nc1ccc(NC(=O)C2CC2)cn1`, the z-score is 13.2 (active).
The value for `Cc1oc(C(C)(C)C)cc1C(=O)Nc1cccc(C(=O)O)c1` was -2.4; that for `O=C(COc1ccc(S(=O)(=O)NC2CCCCC2)cc1Cl)N1CCN(c2ccccc2)CC1` was 1.16.
With `Cc1ccc2oc(-c3cccc(NC(=S)NC(=O)c4cccs4)c3)nc2c1`, the z-score is 3.78 (active).
Turning to `CCOCCCn1c(SCC(=O)NC(C)C)nc2ccccc2c1=O`, the z-score is 0.328.
Compound `Cc1ccc(S(=O)(=O)N2CCCCC2)cc1NC(=O)COC(=O)c1cc[n+]([O-])cc1` came in with a z-score of -0.223.
On to `O=C(CN1CCN(C(=S)NC2CCCC2)CC1)Nc1ccc(Oc2ccccc2)cc1`, for which the z-score was -0.13.
For `Cc1ccc(-c2cc(C(=O)N/N=C/C=C/c3ccco3)c3ccccc3n2)cc1C`, the z-score turned out to be 2.64.
Then `CCN1CCCC1CNc1ncnc2c1[nH]c1ccc(F)cc12` (stereo not drawn), with 2.55; and `Cc1ccc(C)c(NC(=O)Cc2csc(-c3ccccc3)n2)c1`, with -0.0885; and `O=C(Nc1cccnc1)Nc1ccccc1Cl`, with 0.0762.
The compound `O=C(N/N=C/c1ccc(O)cc1)/C(=C/c1ccccc1)CCO` returned a z-score of -0.0513.
Turning to `O=C(COc1cccc2cccnc12)N1CCc2ccccc2C1`, the z-score worked out at 0.452.
For `Cc1ccc(NC(=O)C(c2ccccc2)C2CCCC2)cc1` (stereo not drawn), the z-score was 3.36 (active).
With `c1ccc(-c2csc3ncn4nnnc4c23)cc1`, the z-score came out at -0.177.
The value for `CC(C)=CC[N+]1(C)CCCCC1` was 1.14.
